Reference: PubChem BioAssay (Tox21)
Results filed as inconclusive are left out. Calls of active or inactive are those of the source. Unless noted, the call rests on the fitted dose curve; in most records, active means well fitted curve in the direction sought with a large enough effect in the repeat runs; inconclusive means weak or mixed curves; inactive means no such curve, though single readings can be large; an effect the other way counts as inactive or inconclusive.

Assays:
[1] = qHTS assay to test for compound auto fluorescence at 535 nm (green) in HEK293 cells (AID 720680)
[2] = qHTS assay to test for compound auto fluorescence at 460 nm (blue) in HEK293 cell free culture (AID 720681)
How it was run: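 Blue fluorescence (Ex 405/Em 460 nm, triamterene-equivalent) was read immediately after pin transfer of compound or DMSO into medium (DMEM, 10% FBS) without cells.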

[3] = qHTS assay to test for compound auto fluorescence at 535 nm (green) in HEK293 cell free culture (AID 720682)
How it was run: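 No cells present: wells hold DMEM supplemented with 10% FBS, into which compound or vehicle is pinned. Green emission is then recorded (485 nm excitation, 535 nm emission) and scaled to fluorescein.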

[4] = qHTS assay to test for compound auto fluorescence at 590 nm (red) in HEK293 cell free culture (AID 720683)
How it was run: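 Red-channel autofluorescence of compounds in culture medium (DMEM, 10% FBS), no cells, measured at 540/590 nm. Rose Bengal sodium is the reference fluorophore for equivalence.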

[5] = qHTS assay to test for compound auto fluorescence at 590 nm (red) in HepG2 cell free culture (AID 720684)
How it was run: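 Plate contents were MEM with 10% FBS plus test compound or DMSO, no cells. Fluorescence was recorded with 540 nm excitation and 590 nm emission.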

[6] = qHTS assay to test for compound auto fluorescence at 460 nm (blue) in HepG2 cell free culture (AID 720685)
How it was run: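 Compound (23 nL) or DMSO pinned into cell-free MEM with 10% FBS; blue fluorescence read at 405/460 nm excitation/emission, expressed as auto-fluorescence equivalency to triamterene.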

[7] = qHTS assay to test for compound auto fluorescence at 535 nm (green) in HepG2 cell free culture (AID 720686)
[8] = qHTS assay to test for compound auto fluorescence at 460 nm (blue) in HepG2 cells (AID 720687)
How it was run: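 Blue-channel autofluorescence (Ex/Em 405/460 nm, triamterene-equivalent) was measured after 1 hr compound exposure at 37 C, 5% CO2. Cells were HepG2, plated overnight at 37 C in MEM plus 10% FBS.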

[9] = molecular target: Glucocorticoid receptor (Homo sapiens) (UniProt P04150); assay: qHTS assay to identify small molecule agonists of the glucocorticoid receptor (GR) signaling pathway (AID 720691; active means well fitted activation curve with a large enough effect in the signal ratio in the repeat runs, not every such curve was filed as active; the % refers to the signal ratio)
Sequence of Glucocorticoid receptor (Homo sapiens) (P04150 whole entry, looked up): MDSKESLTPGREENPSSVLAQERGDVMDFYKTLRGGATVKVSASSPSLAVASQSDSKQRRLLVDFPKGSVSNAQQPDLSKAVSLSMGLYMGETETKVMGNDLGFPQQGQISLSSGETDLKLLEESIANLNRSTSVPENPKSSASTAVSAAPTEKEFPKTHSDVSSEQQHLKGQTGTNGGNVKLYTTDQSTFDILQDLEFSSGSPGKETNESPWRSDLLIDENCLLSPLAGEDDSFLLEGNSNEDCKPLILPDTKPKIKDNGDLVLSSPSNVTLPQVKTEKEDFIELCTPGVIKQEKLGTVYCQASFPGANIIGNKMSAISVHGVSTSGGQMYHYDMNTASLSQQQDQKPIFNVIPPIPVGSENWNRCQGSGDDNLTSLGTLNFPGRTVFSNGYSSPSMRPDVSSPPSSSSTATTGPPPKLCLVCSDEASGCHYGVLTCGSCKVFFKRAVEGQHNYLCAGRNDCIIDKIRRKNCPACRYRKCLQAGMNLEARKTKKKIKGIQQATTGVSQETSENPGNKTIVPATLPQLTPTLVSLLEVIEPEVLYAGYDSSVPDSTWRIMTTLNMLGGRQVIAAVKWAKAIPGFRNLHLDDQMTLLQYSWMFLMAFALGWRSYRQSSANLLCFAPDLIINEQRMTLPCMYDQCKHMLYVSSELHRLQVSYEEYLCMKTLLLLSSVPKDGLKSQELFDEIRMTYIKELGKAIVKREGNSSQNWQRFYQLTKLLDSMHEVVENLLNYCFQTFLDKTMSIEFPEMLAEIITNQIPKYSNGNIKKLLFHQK
How it was run: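 Reporter read-out: fluorescence intensity following 2 h room-temperature LiveBLAzer B/G FRET substrate loading. Prior step: GR-bla HeLa cells held 4 h, then treated 18 h at 37 C.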

[10] = qHTS assay to identify small molecule antagonists of the glucocorticoid receptor (GR) signaling pathway - cell viability counter screen (AID 720693); further: nearly all actives have a fitted effect of over 55% in size
[11] = qHTS assay for identifying genotoxic compounds that show differential cytotoxicity against isogenic chicken DT40 cell lines with known DNA damage response pathways - wild type cell line (AID 743012); further: nearly all actives have a fitted effect of over 60% in size
How it was run: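 Using parental DT40 (300 cells/well), compounds delivered in DMSO incubate 40 h at 37 C/5% CO2. CellTiter-Glo reagent then stands 30 min at room temperature, and luminescence gives cell viability.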

[12] = qHTS assay for identifying genotoxic compounds that show differential cytotoxicity against isogenic chicken DT40 cell lines with known DNA damage response pathways - Rev3 mutant cell line (AID 743014); further: nearly all actives have a fitted effect of over 55% in size
[13] = qHTS assay for identifying genotoxic compounds that show differential cytotoxicity against isogenic chicken DT40 cell lines with known DNA damage response pathways - Rad54/Ku70 mutant cell line (AID 743015); further: nearly all actives have a fitted effect of over 60% in size
[14] = qHTS assay to identify small molecule antagonists of the androgen receptor (AR) signaling pathway - cell viability counter screen (AID 743033; further: nearly all actives have a fitted effect of over 45% in size)
[15] = qHTS assay to identify small molecule antagonists of the androgen receptor (AR) signaling pathway using the MDA cell line - cell viability counter screen (AID 743041; further: nearly all actives have a fitted effect of over 45% in size)
How it was run: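 R1881-driven MDA-kb2 AR-luc cells, 3,000/well, were dosed with library compounds for 16 h; cell health came from CellTiter-Fluor fluorescence in the reporter wells.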

[16] = qHTS assay to identify small molecule antagonists of the thyroid receptor (TR) signaling pathway - cell viability counter screen (AID 743064); further: nearly all actives have a fitted effect of over 50% in size
How it was run: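 Rat GH3 pituitary tumor cells stably expressing two TR response elements driving luciferase were plated, rested 4 h, then dosed with library compounds and T3 (1 nM final). After 23.5 h at 37 °C, CellTiter-Fluor was added for 30 min and fluorescence recorded.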

[17] = molecular target: Androgen receptor (Homo sapiens) (UniProt P10275); assay: qHTS assay to identify small molecule antagonists of the androgen receptor (AR) signaling pathway (AID 743035; active means well fitted inhibition curve with a large enough effect in the signal ratio in the repeat runs, not every such curve was filed as active; the % refers to the signal ratio)
Sequence of Androgen receptor (Homo sapiens) (P10275 whole entry, looked up): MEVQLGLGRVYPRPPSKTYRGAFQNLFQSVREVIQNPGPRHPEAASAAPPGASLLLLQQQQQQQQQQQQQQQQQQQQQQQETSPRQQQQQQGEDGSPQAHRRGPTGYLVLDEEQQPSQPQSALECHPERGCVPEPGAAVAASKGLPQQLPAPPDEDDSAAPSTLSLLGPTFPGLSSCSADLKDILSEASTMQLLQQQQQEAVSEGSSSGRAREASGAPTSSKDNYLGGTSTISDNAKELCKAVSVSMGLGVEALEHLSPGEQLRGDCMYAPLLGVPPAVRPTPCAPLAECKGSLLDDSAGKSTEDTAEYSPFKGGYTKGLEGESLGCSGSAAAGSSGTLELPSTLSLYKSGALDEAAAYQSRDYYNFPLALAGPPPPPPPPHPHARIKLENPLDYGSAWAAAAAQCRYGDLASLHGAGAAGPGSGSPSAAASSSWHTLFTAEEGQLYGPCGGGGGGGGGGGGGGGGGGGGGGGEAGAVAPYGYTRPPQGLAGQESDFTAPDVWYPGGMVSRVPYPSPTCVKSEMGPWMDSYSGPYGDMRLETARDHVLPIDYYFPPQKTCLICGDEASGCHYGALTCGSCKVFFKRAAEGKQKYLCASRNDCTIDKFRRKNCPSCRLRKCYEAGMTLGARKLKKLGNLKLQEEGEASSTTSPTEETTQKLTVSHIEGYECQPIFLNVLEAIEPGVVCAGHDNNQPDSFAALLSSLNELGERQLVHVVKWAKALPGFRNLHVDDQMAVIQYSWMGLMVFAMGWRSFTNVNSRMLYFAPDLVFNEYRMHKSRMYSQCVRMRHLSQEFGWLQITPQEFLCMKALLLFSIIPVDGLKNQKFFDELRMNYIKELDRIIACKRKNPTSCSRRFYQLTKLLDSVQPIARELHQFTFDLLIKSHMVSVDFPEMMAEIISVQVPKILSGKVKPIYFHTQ
How it was run: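 Using qHTS, AR-UAS-bla GripTite HEK293 cells received compound, then R1881, and were cultured 16 h at 37C/5% CO2 before a 2 h room-temperature LiveBLAzer B/G FRET substrate step and fluorescence measurement.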

[18] = molecular target: Androgen receptor (Homo sapiens) (UniProt P10275); assay: qHTS assay to identify small molecule agonists of the androgen receptor (AR) signaling pathway using the MDA cell line (AID 743040; further: nearly all actives have a fitted effect of over 20% in size)
How it was run: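 After a 5 h incubation at 37C and 0% CO2, MDA-kb2 reporter cells were dosed with compounds in DMSO and kept 16 h under the same conditions. Luciferase activity was then read as luminescence with ONE-Glo.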

[19] = molecular target: Androgen receptor (Homo sapiens) (UniProt P10275); assay: qHTS assay to identify small molecule antagonists of the androgen receptor (AR) signaling pathway using the MDA cell line (AID 743042; further: nearly all actives have a fitted effect of over 55% in size)
How it was run: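 Antagonist mode: compounds plus R1881 agonist added to MDA-kb2 AR-luc cells, incubated 16 h at 37C. Luciferase reporter luminescence quantified, with multiplexed CellTiter-Fluor readout for cell viability.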
On the % scale 0 is the no-effect control and ±100 the full control effect.

Cc1ccc(Br)cc1
inactive: outcome [1] | outcome [2] | outcome [3] | outcome [4] | outcome [5] | outcome [6] | outcome [7] | outcome [8] | Potency [9] | outcome [10] | Potency [11] | Potency [12] | Potency [13] | outcome [14] | outcome [15] | Potency [16]

CCOCCOCCOC(C)=O
inactive: outcome [1] | outcome [2] | outcome [3] | outcome [4] | outcome [5] | outcome [6] | outcome [7] | outcome [8] | Potency [9] | Potency [11] | Potency [12] | Potency [13] | outcome [14] | outcome [15] | Potency [16]

COCCCOc1cc(C[C@@H](C[C@H](N)[C@@H](O)C[C@H](C(=O)NCC(C)(C)C(N)=O)C(C)C)C(C)C)ccc1OC
inactive: outcome [1] | outcome [2] | outcome [3] | outcome [4] | outcome [5] | outcome [6] | outcome [7] | outcome [8] | Potency [9] | outcome [10] | Potency [12] | Potency [13] | outcome [14] | outcome [15] | Potency [16]

BrCCOc1ccccc1
inactive: outcome [1] | outcome [2] | outcome [3] | outcome [4] | outcome [5] | outcome [6] | outcome [7] | outcome [8] | Potency [9] | outcome [10] | Potency [11] | Potency [13] | Potency [16]

C=CCCCCCCCCOC(C)=O
inactive: outcome [1] | outcome [2] | outcome [3] | outcome [4] | outcome [5] | outcome [6] | outcome [7] | outcome [8] | Potency [9] | outcome [10] | Potency [11] | Potency [12] | outcome [14] | outcome [15] | Potency [16]

CCCCCCCCCCCCCCCCN(C)C
inactive: fluorescence, % of fluorescein [1] 0.0696% [at 3.72 µM] | fluorescence, % of fluorescent control [2] -0.0334% [at 3.72 µM] | activity change [3] 0.0487% [at 3.72 µM] | fluorescence, % of fluorescent control [4] 0.0064% [at 3.72 µM] | fluorescence, % of Rose Bengal [5] -0.0248% [at 3.72 µM] | fluorescence, % of fluorescent control [6] -0.0345% [at 3.72 µM] | fluorescence, % of fluorescein control [7] 0.006% [at 3.72 µM] | fluorescence, % of fluorescent control [8] -0.0699% [at 3.72 µM] | activation [9] -0.164% [at 6.9 µM] | viability change, negative = cytotoxic [10] 9.67% [at 7.04 µM] | activity change, negative = cytotoxicity [11] 9.27% [at 8.52 µM] | activity change, negative = cytotoxicity [14] -5.02% [at 7.04 µM] | activity change, negative = inhibition [17] -9.68% [at 7.04 µM] | activity change [18] 0.294% [at 8.47 µM] | viability change, negative = cytotoxic [15] -2.54% [at 8.47 µM] | activity change, negative = inhibition [19] 19.6% [at 8.47 µM] | activity change, negative = cytotoxic [16] 0.507% [at 8.44 µM]

Cc1ccc(NC(N)=O)cc1
inactive: outcome [1] | outcome [2] | outcome [3] | outcome [4] | outcome [5] | outcome [6] | outcome [7] | outcome [8] | Potency [9] | Potency [11] | Potency [12] | Potency [13] | outcome [14] | outcome [15] | Potency [16]

CCc1ccc(CC)cc1
inactive: outcome [1] | outcome [2] | outcome [3] | outcome [4] | outcome [5] | outcome [6] | outcome [7] | outcome [8] | Potency [9] | outcome [10] | Potency [11] | Potency [12] | Potency [13] | Potency [16]
